This excerpt belongs to a sample that is enriched for hits.
Caspase-1 inhib = qHTS Assay for Allosteric/Competitive Inhibitors of Caspase-1; Potency, µM (highest dose often 57.5 µM), for the others: at the highest dose activity change, negative = inhibition, hits mostly inhibitors; Caspase-1 enzyme, Ac-WEHD-AFC fluorogenic rate; 0.03% of 75,000 active; AID 900, 2007; P29466;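 also: plate controls were vehicle for no effect and no substrate for full effect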
USP2a inhib = qHTS Assay for Inhibitors of Ubiquitin-specific Protease USP2a. USP2a enzymatic assay, qHTS inhibition. Potency, µM (top dose mostly 38.3 µM), without a hit: top-dose activity change, negative = inhibition, most hits filed as inhibitors. AID 927, 2007. Ubiquitin carboxyl-terminal hydrolase 2 (Homo sapiens), O75604. 0.1% of 60,000 active; also: nearly all actives have a fitted effect of over 60% in size
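Coupled readout: USP2-cleaved Ub-PLA2 (20nM final) turns over NBD C6-HPC (20uM final), Ex 460nm/Em 535nm after 2.5 h, time-zero read flagging artifacts. Enzyme (20nM final, pH 8.0 Tris) given 30 min RT with compound first; NEM defines full inhibition.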
GBA mod = Glucocerebrosidase. Lysosomal acid glucosylceramidase (Homo sapiens), P04062. purified enzyme, resorufin glucoside fluorescence (screen aimed at inhibitors), 20 min. Potency, µM. 1.1% of 48,000 active. AID 360, 2006; in the data active = potency below about 15 µM; inconclusive = mostly about 16 µM to 33 µM;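 also: the screen sought inhibitors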
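Compounds titrated against 0.2 nM normal enzyme, 30 uM resorufin beta-D-glucopyranoside substrate, citrate/phosphate buffer with taurocholate and tween-20, pH 5.9. Reaction ran 20 min at room temperature; fluorescence (Ex 548/Em 600) gave AC50.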
Casp7 inh = qHTS Assay for Allosteric/Competitive Inhibitors of Caspase-7 | P55210 | recombinant caspase-7, Ac-DEVD-AFC fluorescence rate | Potency, µM (titrated, usually from 57.5 µM), without a hit: top-dose activity change, negative = inhibition, usual class: inhibitors | 0.02% of 75,000 active | AID 889, 2007; active = well fitted inhibition curve with a large enough effect in the main read-out, with a control signal flat, not every such curve was filed as active; inconclusive = small, poorly fitted or top-dose-only effect, or a change in a side signal; also: % of control where 0% means no effect
Starred values were filed as active, the others as inactive; i = inactive; ? = inconclusive; . = no result shown; [ ] = another dose, or the depositor's remark. Unless noted, calls follow the shape of the dose curve; as a rule, active = well fitted curve in the direction sought with a large enough effect; inconclusive = small, poorly fitted or top-dose-only effect, or another doubt; inactive = no such curve, though single readings can be large; an effect the other way counts as inactive or inconclusive. Potency is read from the fitted curve at half-maximal effect.

SMILES	Caspase-1 inhib	USP2a inhib	GBA mod	Casp7 inh
N#CCSc1nc2c(sc(=S)n2Cc2ccco2)c(=O)n1-c1ccc(F)cc1	-2.8%	29.6%	5.97*	-1.3%
CC1(C)OC(C(O)(c2cc(F)c(F)c(F)c2)c2cc(F)c(F)c(F)c2)C(C(O)(c2cc(F)c(F)c(F)c2)c2cc(F)c(F)c(F)c2)O1 (stereo not given)	-2.7%[11.5 µM]	.	.	2.7%[11.5 µM]
CCC(=O)N1CCN(c2ccc(NC(=O)c3cc4ccccc4o3)cc2Cl)CC1	-5.8%	41.7%	3.23*	-6.4%
O=C(c1ccco1)[C@@H]1[C@@H]2C(=O)N(c3ccc(Br)cc3)C(=O)[C@@H]2C2c3ccccc3C=CN21 (stereo not given in full)	.	34.3%	>76.9	?
Cc1ccc(Nc2nc(N3CCOCC3)c3ccccc3n2)cc1	-2.8%	11.9%	.	-4.0%
Cc1ccc(C)c(N(C(=O)Cn2nnc(-c3cccs3)n2)C(C(=O)NC2CC2)c2ccc(C)o2)c1 (stereo not given)	-3.2%	12.2%	12.1*	-0.2%
CC1CC=C2C(C#N)=C(N)C(C#N)(C#N)C(c3cccs3)C2C1 (stereo not given)	.	.	10.7*	?
CCn1c(=S)sc2c(=O)n(-c3ccccc3)c(SC)nc21	-7.9%	8.3%	i	-2.4%
O=C(c1ccco1)[C@@H]1[C@@H]2C(=O)N(c3ccc(F)cc3)C(=O)[C@@H]2C2c3ccccc3C=CN21 (stereo not given in full)	.	38.2%	>76.9	12.6µM*
CN1C(=O)CC(n2c(CO)nc3ccccc32)C1=O (stereo not given)	1.3%	-12.2%	>76.9	-1.4%
CC(C)=C1C2C=CC1C1C(=O)N(c3ccc4c(c3)OCO4)C(=O)C21 (stereo not given)	1.4%	15.8%[7.66 µM]	.	-2.6%
COc1ccccc1NS(=O)(=O)c1cc(C(=O)O)ccc1F	0.1%	.	.	-0.5%
C[C@@]12CC[C@H]3[C@H](CC=C4C[C@@H](O)CC[C@@]43C)[C@@H]1CC[C@@H]2N(CCO)CCO	-2.2%[11.5 µM]	.	.	-2.4%[11.5 µM]
c1nc(NCCN2CCOCC2)c2c3c(sc2n1)CCCCC3	1.0%	7.9%	7.49*	-1.8%
COc1c2c(nc3ccccc13)O[C@@H]([C@@](C)(O)CO)C2	-0.4%	3.4%	.	2.2%
COC(=O)c1sccc1NC(=O)c1c(C)noc1C	-6.0%	33.6%	12.1*	-6.2%
CN(C)C1CCN(C(=O)c2ccc(-n3c(=O)c(=O)[nH]c4ccccc43)cc2)C1 (stereo not given)	-4.2%	.	.	-1.5%
CCCc1ccc(Oc2c(-c3ccc(O)c(C)c3O)n[nH]c2C)cc1	-4.0%	15.8µM*	.	-4.1%
COc1ccc(Br)cc1C(=O)Nc1ccc(N2CCN(S(C)(=O)=O)CC2)cc1	-6.6%	25.5%	11.7*	-9.5%
COc1ccccc1OCc1ccc(C(=O)Nc2ccncc2)o1	1.4%	11.6%	13.2*	-0.5%
Cn1cc(/C=N/n2cnc3sc4c(c3c2=O)CCCC4)c2ccccc21	-2.3%	31.8%	11.7*	-2.7%
COCCN(C(=O)c1cccc(OC)c1)c1nnc(-c2ccncc2)s1	1.0%	16.2%	>76.9	-0.8%
COc1ccc(-c2ccc(-c3noc(-c4ccccc4OC)n3)c(OC)n2)cc1	.	36.3%	11.6*	?
CC(Oc1ccc(Br)cc1)C(=O)NCc1cccnc1 (stereo not given)	-2.2%	.	.	-2.1%
CC(=O)[C@@H]1[C@@H]2C(=O)N(c3ccc(F)c(Cl)c3)C(=O)[C@@H]2C2c3ccccc3C=CN21 (stereo not given in full)	31.6µM*	39.1%	>76.9	?
SMILES	Caspase-1 inhib	USP2a inhib	GBA mod	Casp7 inh
Cc1ccc(-n2c(C)cc(C3N=C(N)Nc4nc5ccccc5n43)c2C)c(C)c1 (stereo not given)	-4.5%	5.0%	?	-3.0%
O=C(O[C@@H]1Cc2c(O)cc(O)cc2OC1c1ccc(O)c(O)c1)c1cc(O)c(O)c(O)c1 (stereo not given in full)	-2.5%	?	.	-10.7%
Cc1noc(C)c1S(=O)(=O)Nc1ccc(C(=O)NCCc2ccccc2)cc1	0.0%	3.6%	1.62*	1.2%
N[C@H](Cc1ccc(F)cc1)C(=O)O	-0.4%	-8.9%	.	0.9%
O=C(NCCN1CCOCC1)NC1(C(F)(F)F)Oc2ccc(Cl)cc2O1 (stereo not given)	1.0%	6.2%	9.78*	0.5%
Cc1ccc(N(CC(=O)NC2CCCCCC2)S(=O)(=O)c2c(C)nn(C)c2C)cc1	1.7%	43.9%	14.6*	-0.3%
Cc1cccc(S(=O)(=O)c2c(N)n(/N=C/c3ccco3)c3nc4ccccc4nc23)c1	-10.2%	42.5%	6.08*	-12.1%
c1ccc(C2=Nn3c(nnc3-c3cc(-c4ccccc4)n[nH]3)SC2)cc1	-3.0%	24.8%	8.53*	-3.9%
CCCc1ccc(S(=O)(=O)NCCc2ccncc2)cc1	0.0%	4.6%	7.13*	-2.7%
CCOc1ccc(N2CCCn3c2nc2c3c(=O)n(CCc3ccccc3)c(=O)n2C)cc1	-2.5%	7.1%	>76.9	-3.5%
Cc1nnc(NC(=O)C2CCCN(S(=O)(=O)Cc3ccccc3)C2)s1 (stereo not given)	0.4%	.	?	1.5%
Cn1c(=O)[nH]c(=O)c2c1nc(N1CCCCCC1)n2CCN1CCCCCC1	1.9%	.	11.3*	1.2%
COc1ccc(C2CC(C(F)(F)F)n3nc(CO)c(Cl)c3N2)cc1OC (stereo not given)	1.4%	-2.9%	5.86*	6.3%
CCCCn1cnc2cc(NCc3cccc(OC)c3O)ccc21	-0.7%	19.6%	?	-1.8%
O=C(Nc1ccccc1N1CCCC1)c1cccnc1	-0.3%	-5.8%	>76.9	2.1%
CCCNC(=O)c1cc(-c2ccc(O)cc2)on1	-1.3%	.	.	-1.3%
COc1cc(-c2nnc3sc(C4CCCCC4)nn23)cc(OC)c1OC	0.1%	8.5%	7*	-1.8%
Cc1noc(/C=C/N(C)C)c1S(=O)(=O)N1CCCC(C(=O)NCc2ccc(Cl)cc2)C1 (stereo not given)	-11.5%	46.9%	14*	-10.9%
CC(C)Oc1cccc(C(=O)Nc2ccc(NC(=O)c3ccco3)cc2)c1	-3.4%	26.4%	11.2*	0.4%
Cc1cccc2c(=O)c(C(=O)N3CCCCCC3)c[nH]c12	0.3%	-14.0%	6.46*	6.9%
Nc1ccc(-c2nc3ccc(-c4nc5ccc(N)cc5[nH]4)cc3[nH]2)cc1	3.0%	25.1µM*	.	-6.5%
N=c1c2c3c(sc2ncn1CCN1CCOCC1)CCCCC3	-2.4%	0.6%	?	-2.0%
Cc1nn(-c2ccccc2)c2c1C(c1c(C)[nH]c(C#N)c1C)C(C#N)=C(N)O2 (stereo not given)	0.6%	2.7%	11*	0.3%
CCCC[S@@](=N)(=O)CC[C@@H](N)C(=O)O	1.0%	-5.6%	.	1.2%
C[C@@]12C(=O)OC(=O)[C@@]1(C)[C@H]1CC[C@@H]2O1	3.8%	-3.7%	.	1.2%
COc1ccc(-c2ccc(-c3noc(-c4ccccc4C)n3)c(OC)n2)cc1	-15.1%	15.2%	11.1*	-13.9%
COc1cccc(Cn2c(=O)cnc3cnc(OC)nc32)c1	-0.7%	23.7%	.	-1.7%
COc1ccc(-c2ccc(-c3noc(-c4cccc(OC)c4)n3)c(OC)n2)cc1	-5.4%	-2.2%	5.99*	-3.2%
COc1nc(-c2ccc(C)cc2)ccc1-c1noc(-c2cccnc2)n1	-4.2%	12.9%	12.2*	-3.0%
Cc1cc(C)nc(N2CCC(C(=O)Nc3nnc(C)s3)CC2)n1	-1.0%	11.6%	3.03*	-0.6%

Compound activity (PubChem BioAssay)
